Data as given in PubChem BioAssay AID1851 (National Center for Advancing Translational Sciences (NCATS), 2009).
Among all 16,000 compounds or so, about 2,600 (16%) were called active. About 20% were inconclusive and are not listed. Only a sample is shown. Values without a mark were called inactive. Calls follow the shape of the dose curve; as a rule, active = well fitted curve in the direction sought with a large enough effect; inconclusive = small, poorly fitted or top-dose-only effect, or effect the other way; inactive = no such curve, though single readings can be large or run the other way.

Biological target: Cytochrome P450 2D6 (Homo sapiens) (UniProt P10635)
Sequence (P10635 whole entry, looked up): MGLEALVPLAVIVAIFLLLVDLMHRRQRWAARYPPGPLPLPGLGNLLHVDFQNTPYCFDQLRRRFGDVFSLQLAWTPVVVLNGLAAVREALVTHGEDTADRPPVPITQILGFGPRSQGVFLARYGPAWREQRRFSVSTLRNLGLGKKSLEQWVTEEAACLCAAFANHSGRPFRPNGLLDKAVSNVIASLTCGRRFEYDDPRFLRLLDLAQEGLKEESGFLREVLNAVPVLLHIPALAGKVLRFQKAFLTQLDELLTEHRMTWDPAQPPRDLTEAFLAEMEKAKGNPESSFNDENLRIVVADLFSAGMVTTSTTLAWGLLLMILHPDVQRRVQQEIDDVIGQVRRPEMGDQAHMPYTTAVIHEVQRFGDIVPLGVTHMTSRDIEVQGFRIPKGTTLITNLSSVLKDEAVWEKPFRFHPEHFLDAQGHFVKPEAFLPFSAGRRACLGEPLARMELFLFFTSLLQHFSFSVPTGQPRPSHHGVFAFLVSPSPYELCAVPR
Assay: Cytochrome panel assay with activity outcomes
Details: recombinant CYP, pro-luciferin dealkylation, luminescence, p450-cyp2d6; series mostly up to 57.1 µM
% is scaled to controls: 0 for no effect and ±100 for the full control effect.

Structure (SMILES)	AC50	activity, negative = inhibition
COCCNc1ccnc(-c2ccccc2C(F)(F)F)n1	inactive	–
Clc1ccccc1-c1cc(NCCN2CCOCC2)ncn1	inactive	–
CC(C)NC(=O)N1CCCC2(CCN(C(=O)c3cc(C(F)(F)F)cc(C(F)(F)F)c3)CC2)C1	inactive	–
Cc1ccc(C(=O)Nc2ccc(C(=O)/C=C/c3cccs3)cc2)cc1	inactive	–
O=C1c2ccccc2CC[C@H]1CNCCc1ccc(O)cc1	398 nM (active)	–
CC1(C)OC(C(N)=O)C(C(N)=O)O1 (stereo not given)	inactive	–
c1coc(CN2CCN(C(c3cccs3)c3nnnn3C3CCCC3)CC2)c1 (stereo not given)	1260 nM (active)	–
CCN1C(=O)[C@H]2[C@H]3[C@H](O)[C@H](O)C/C(=N/OC[C@@H](O)COCc4ccco4)[C@H]3CC[C@@H]2C1=O	–	-6.12% [at 11.4 µM]
c1ccc(CNc2ccnc(-c3cccnc3)n2)cc1	1260 nM (active)	–
O=C(Nc1ccc(Cl)cc1Cl)c1cccc(N2C(=O)C=CC2=O)c1	inactive	–
O=C1c2cccnc2C(=O)N1Cc1ccc(F)cc1	inactive	–
CCc1ncc(CO)n1Cc1cccc2ccccc12	–	-6.66% [at 11.4 µM]
COc1cc2c(C(=O)N3CCN(C)CC3)c(C)n(-c3ccccc3)c2cc1Br	inactive	–
Cc1ccc2c(c1)NCC(C(=O)NC1CCCCC1)O2 (stereo not given)	inactive	–
O=C1N/C(=C\c2ccc(N3CCOCC3)c(F)c2)C(=O)N1Cc1ccccc1	inactive	–
O=C(O)COc1c(Cl)cc(Cl)c2cccnc12	–	2.9% [at 11.4 µM]
CC(=O)NS(=O)(=O)c1ccc(NC(=S)NC(=O)C(C)(C)C)cc1	inactive	–
O=C(Cc1ccc(Br)cc1)OCC(=O)c1ccc2c(c1)OCCO2	inactive	–
Cc1ccc(C)n1CCN1CCN(CC(=O)Nc2cc(C(F)(F)F)ccc2Cl)CC1	11200 nM (active)	–
CC(C)(C(=O)c1cccnc1)c1cccnc1	inactive	–
COc1ccc2[nH]cc(CCNc3ccnc(-c4cccnc4)n3)c2c1	1260 nM (active)	–
NC(=O)C1CCN(C(=O)CN2C(=O)c3ccccc3S2(=O)=O)CC1	inactive	–
COc1cccc([C@@H]2Oc3ccc(OC)cc3/C(=N/OC[C@@H](O)COCc3ccco3)[C@@H]2O)c1	–	5.07% [at 11.4 µM]
CCc1cc2c(nc1CC)CCN(CC/C(C)=N/O[C@@H]1O[C@H](COC(C)=O)[C@H](OC(C)=O)[C@H](OC(C)=O)[C@H]1OC(C)=O)C2	3980 nM (active)	–
O=c1c2c(n3cnnc3n1-c1ccccc1)-c1ccccc1CC21CCCCC1	inactive	–

Structure (SMILES)	AC50	activity, negative = inhibition
NNc1nncc2ccccc12	inactive	–
Cc1ccc(NC(=O)c2sccc2SCc2cccc(C(F)(F)F)c2)cc1	inactive	–
CC(=O)c1cc(NC(=O)c2cccc(C(F)(F)F)c2)c(=O)oc1/C=C/N(C)C	inactive	–
COc1cc(/C=N/NC(=O)c2ccncc2)ccc1OC(=O)c1ccc([N+](=O)[O-])cc1	inactive	–
COc1ccc(C2=NC(C(F)(F)F)(C(F)(F)F)c3c(n(C)c(=O)n(C)c3=O)N2)cc1	inactive	–
CC(=O)CCCCn1c(=O)c2c(ncn2C)n(C)c1=O	inactive	–
CCOC(=O)C1=C(C)Nc2ncnn2C1c1cccnc1 (stereo not given)	inactive	–
O=C(O)c1sc2cc(C(F)(F)F)cnc2c1-c1ccccc1	inactive	–
COC(=O)c1nn(C23CC4CC(CC(C4)C2)C3)c2c1C(=O)N(c1ccc(F)cc1)C2=O	inactive	–
COc1ccccc1CNC(=O)C1CCN(S(=O)(=O)N2CC(C)CC(C)C2)CC1 (stereo not given)	inactive	–
Nc1nonc1-c1nc2ccccc2n1Cc1ccc(F)cc1Cl	inactive	–
COc1ccc(COC(=O)N/N=C2/C[C@@H](O)[C@@H](O)[C@@H]3[C@@H]4C(=O)N(C(C)(C)C)C(=O)[C@H]4CC[C@H]23)cc1	–	19.2% [at 11.4 µM]
O=C(O)C[C@H](NC(=O)CP(=O)(O)O)C(=O)O.[NH-][C@@H]1CCCC[C@@H]1[NH-].[Pt]	–	7.2% [at 11.4 µM]
O=C(Nc1cccc([N+](=O)[O-])c1)c1ccc(CSc2ccccc2)cc1	inactive	–
CCOC(=O)c1ccc2nc(C)c(CCC(C)=O)c(Cl)c2c1	inactive	–
CCOc1cc2c(C)cc(=O)oc2cc1Cl	inactive	–
OCCN(C=NC1=NN(c2cccc(C(F)(F)F)c2)CC1)CCO	inactive	–
O=C(COc1ccc(-c2ccccc2)cc1)N/N=C/c1ccccc1Br	inactive	–
CCOc1ccc(-n2c(SCC(=O)Nc3ccc(OC)cc3OC)nc3c(c2=O)SCC3)cc1	2240 nM (active)	–
CCCCCCCCCn1cc(C(C)=O)c(=O)[nH]c1=O	inactive	–
Cc1ccc(C)c2sc(NC(=O)c3ccc(N4CCCCC4)c([N+](=O)[O-])c3)nc12	inactive	–
Cn1c(SC2CCCCC2=O)nnc1-c1ccncc1 (stereo not given)	inactive	–
O=C1C(O)=C(O)C(=O)C(O)=C1O	inactive	–
Cc1nc2sccn2c(=O)c1Cl	inactive	–
COc1c(Cl)cc(Cl)cc1CNCCNCC(C)O (stereo not given)	1780 nM (active)	–
